CYP2C9 act – human CYP2C9 activators, primary screen, biochemical, luminescence; recombinant CYP2C9, luciferin-H conversion; stronger effect = higher value; factor 1 = untreated enzyme, 0 = blocked; activation factor at 5 µM; 96,000 tested, 1.4% active; AID 1024, 2008;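 active = activation factor of 2 or more for CYP2C9 at a 5 µM dose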
CYP2C19 act – human CYP2C19 activators, primary screen, biochemical, luminescence; AID 1025, 2008; 96,000 tested, under 10 active; activation factor at 5 µM; Cytochrome P450 2C19 (Homo sapiens), P33261; recombinant CYP2C19, luciferin-H EGE luminescence; stronger effect = higher value; 0 = fully inhibited enzyme, 1 = untreated enzyme;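 active = activation factor of at least 2 at 5 µM in the primary screen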
CYP2C19 inhib – blockers of cytochrome P450 2C19 activity – biochemical, luminescence, ADME assay, primary screen; P33261; CYP2C19 Supersomes, luciferin-H EGE luminescence, 30 min; inhibition, % at 5 µM; 96,000 tested, 21% active; AID 778, 2007;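 active = CYP2C19 inhibition above a set limit at 5 µM in the primary screen, cut at about 50% in these data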
Cav32 inh – Cav3.2 calcium influx blockers – cell-based, Fluo-4 calcium fluorescence, FDSS, MLSMR library, primary screen; 100,000 tested, 4% active; AID 449739, 2010; B-score at 10 µM; Cav3.2-expressing cells; stronger effect = lower value;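 active = single-dose well whose peak fluorescence ratio is a statistical outlier from its plate by either plate-standardised score or position-corrected B-score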
CYP2C9 inhib – blockers of cytochrome P450 2C9 activity – biochemical, luminescence, ADME assay, primary screen | inhibition, % at 5 µM | P11712 | AID 777, 2007 | CYP2C9 Supersomes, luciferin-H conversion | 96,000 tested, 20% active;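 active = blocking of liver enzyme CYP2C9 beyond about 50% at 5 µM, limit read from the data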
Each line names hits and unclear results; the compound was inactive in the other large screens. Shown are actives, neighbours in structure and some others; about 27% of the full set was active somewhere.

O=C(Nc1ccc(Br)cc1)C(c1ccccc1)c1ccccc1	none (no result: CYP2C9 act, CYP2C19 act, CYP2C19 inhib, CYP2C9 inhib)
COc1cc(CCC(O)CC(=O)CCc2ccccc2)ccc1O (stereo not drawn)	none (no result: CYP2C9 act, CYP2C19 act, CYP2C19 inhib, CYP2C9 inhib)
CCn1c(COc2cccc(OC)c2)nnc1SCC(=O)Nc1cccc(OC)c1	CYP2C19 inhib 82, CYP2C9 inhib 64
COc1cccc(C2=NOC(C(=O)Nc3cc(C)nn3-c3ccccc3)C2)c1OC (stereo not drawn)	none
COc1ccc(CN2CC(C(=O)NCc3ccccn3)CC2=O)cc1 (stereo not drawn)	none
COc1ccc(OC)c(S(=O)(=O)N2CCN(c3ccccn3)CC2)c1	CYP2C19 inhib 83, CYP2C9 inhib 77 (no result: Cav32 inh)
O=C(CC1C(=O)NCCN1C(=S)Nc1ccccc1)Nc1ccc2c(c1)OCCO2 (stereo not drawn)	CYP2C9 inhib 58.7
O=C(NCc1ccccc1)N(Cc1nc2ccccc2c(=O)[nH]1)C1CCCC1	CYP2C9 inhib 53
Cc1ccc2nc(NCc3ccccc3)[nH]c2c1	CYP2C19 inhib 88
CCOCCCNS(=O)(=O)c1ccc(-n2cnnn2)c(OC)c1	CYP2C19 inhib 88.6
CCOC(=O)Cc1c(C)nc2cc(C)nn2c1C	none (no result: CYP2C9 act, CYP2C19 act, CYP2C19 inhib, CYP2C9 inhib)
COc1ccc(NC(=O)CN(C)S(=O)(=O)c2cccs2)cc1	none
CCOc1ccc(S(=O)(=O)Nc2ccc(C(=O)N/N=C(\C)c3ccc(-n4ccnc4)cc3)cc2)cc1	CYP2C19 inhib 99, CYP2C9 inhib 99
COc1ccc(C2/C(=C(/O)c3ccccc3)C(=O)C(=O)N2CC(C)O)c(OC)c1 (stereo not drawn)	none
Cc1ccc(NC(=O)NC(=O)CN2C(=O)NC3(CCc4ccccc43)C2=O)c(C)c1 (stereo not drawn)	none
COc1ccc(C(=O)N2CCN(S(=O)(=O)c3cc(Cl)ccc3OC)CC2)cc1	CYP2C19 inhib 67
COc1cc(CSc2ncn[nH]2)c(OC)cc1CSc1ncn[nH]1	CYP2C19 inhib 62
CC(/C=C/c1ccc2c(c1)OCO2)=N\NC(=O)COc1ccccc1C	none
CC(=O)N1CCc2cc(S(=O)(=O)Nc3cccc(C(F)(F)F)c3)ccc21	CYP2C19 inhib 95, CYP2C9 inhib 71
O=C(Oc1ccc(N(Cc2cccs2)C2=NS(=O)(=O)c3ccccc32)cc1)c1ccco1	none (no result: CYP2C9 act, CYP2C19 act, CYP2C19 inhib, CYP2C9 inhib)
COC(=O)COc1cccc(NS(=O)(=O)c2ccc(NC(C)=O)cc2)c1	none
CCOC(=O)C1CCCN(C(=O)c2c(-c3ccccc3Cl)noc2C)C1 (stereo not drawn)	CYP2C19 inhib 79, CYP2C9 inhib 69
CC(C)(C)n1nnnc1C(c1ccc(C(F)(F)F)cc1)N(Cc1ccccc1)Cc1ccco1 (stereo not drawn)	none (no result: Cav32 inh)
COc1cc(S(=O)(=O)NCC2COCCO2)ccc1-n1cnnn1 (stereo not drawn)	none
CC(NS(=O)(=O)c1ccc(OCC(=O)N2CCOCC2)c(Cl)c1)c1ccccc1 (stereo not drawn)	CYP2C9 inhib 63.7
CCOC(=O)c1[nH]nc(N)c1NC(=O)c1ccc(Cl)cc1Cl	none (no result: CYP2C9 act, CYP2C19 act, CYP2C19 inhib, CYP2C9 inhib)
COc1ccc(/C=N/NC(=O)CSCC(=O)Nc2ccccc2)cc1OC	none
CCN(CC)c1ccc(C(=O)OCC(=O)N2CCN(c3ccccc3)CC2)cc1	none
N#CCN1CCN(CCC(=O)Nc2ccc(OCc3ccccc3)cc2)CC1	none
O=C(CSc1ccccn1)Nc1cccc(NC(=O)CSc2ccccn2)n1	CYP2C9 inhib 55
COc1ccc(CNc2nc(-c3cccnc3)nn2C(=O)c2ccco2)cc1	CYP2C9 inhib 53

Assay outcomes as filed in PubChem BioAssay.
